Results filed as inconclusive are left out. A number with no mark means an inactive call. Activity calls are given as the source filed them. Unless noted, calls follow the shape of the dose curve; as a rule, active = well fitted curve in the direction sought with a large enough effect in the repeat runs; inconclusive = weak or mixed curves; inactive = no such curve, though single readings can be large; an effect the other way counts as inactive or inconclusive.

Assay [1] is described as follows: qHTS assay to identify aromatase inhibitors - cell viability counter screen (AID 743084).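 Also: cells stimulated with testosterone during compound exposure; nearly all actives have a fitted effect of over 55% in size.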 Also: potency is read from the fitted curve at half-maximal effect.
Assay [2] concerns the target Aryl hydrocarbon receptor (Homo sapiens) (UniProt P35869). The assay can be described thus: qHTS assay to identify small molecule that activate the aryl hydrocarbon receptor (AhR) signaling pathway (AID 743085). Also: nearly all actives have a fitted effect of over 15% in size. Also: potency is read from the fitted curve at half-maximal effect.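 As to activation: HG2L7.5c1 human HepG2 liver cells with stably integrated DRE-driven firefly reporter; series mostly up to about 70 µM.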 In outline: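 Steps: seed HepG2-AhR-luc cells; allow 5 h at 37C; pin-transfer test compound or vehicle; incubate 24 h at 37C; add viability dye (30 min, 37C) and read fluorescence; add luciferase substrate (30 min, RT) and read luminescence.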
(In general: In qHTS, concentration-response curves come from the screen itself.)

Assay [3] addresses Peroxisome proliferator-activated receptor gamma (Homo sapiens) (UniProt P37231). The assay can be described thus: qHTS assay to identify small molecule agonists of the peroxisome proliferator-activated receptor gamma (PPARg) signaling pathway (AID 743094; active = well fitted activation curve with a large enough effect in the signal ratio in the repeat runs, not every such curve was filed as active; the % refers to the signal ratio). Put shortly: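 Stably transfected HEK293H cells (GeneBLAzer PPARg UAS-bla) were incubated with test substances for 17 h at 37C after a 5 h pre-incubation; beta-lactamase activity was then detected by FRET substrate fluorescence.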

Assay [4] can be described thus: qHTS assay to identify small molecule phospholipidosis (PLD) inducers (AID 1259344; active = well fitted curve in the direction sought with a large enough effect; an effect the other way counts as inactive or inconclusive). Put shortly: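 Fluorescent phospholipid staining (LipidTOX Red) measured by automated microscopy in fixed HepG2 cells after 24 h treatment; nuclei counterstained with Hoechst 33342; amiodarone as reference inducer.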
Assay [5] in a line: qHTS assay to identify small molecule that activate the aryl hydrocarbon receptor (AhR) signaling pathway - cell viability counter screen (AID 743086). Also: nearly all actives have a fitted effect of over 45% in size. Also: potency is read from the fitted curve at half-maximal effect. In outline: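 Cytotoxicity counter screen: CellTiter-Fluor signal (30 min, 37 C) in 4000 HepG2 cells/well carrying the DRE-luciferase reporter, following 24 h compound exposure at 37 C.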
For assay [6], the target named is Nuclear receptor subfamily 1 group I member 2 (Homo sapiens) (UniProt O75469). Put plainly: CYP3A4 induction through human pregnane X receptor (PXR) by small molecules, qHTS assay (AID 1346984). Also: nearly all actives have a fitted effect of over 40% in size. In outline:
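DPX-2 reporter cells; 24h cpd, 37C; Luciferin-IPA 3uM final x3h; One-Glo 30 min RT; lumi read.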

Assay [7] shares this target. The assay can be described thus: Human pregnane X receptor (PXR) activation by small molecules, qHTS assay (AID 1346985). Also: nearly all actives have a fitted effect of over 40% in size. Also: potency is read from the fitted curve at half-maximal effect. In outline:
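DPX-2 cells (HepG2 co-transfected with a PXR response element and a CYP3A4-promoter luciferase construct) were seeded at 2,000 per well, rested 5 hr at 37C, then exposed to DMSO-dissolved compounds for 24 hr. Activation was read as luciferase luminescence.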

In assay [8] the target is Nuclear receptor subfamily 1 group I member 2 (Rattus norvegicus) (UniProt Q9R1A7). The assay can be described thus: Rat pregnane X receptor (rPXR) activation by small molecules, qHTS assay (AID 1346983). Also: nearly all actives have a fitted effect of over 20% in size. Particulars: rPXR luciferase reporter cells, One-Glo luminescence, 24 h; max activation: hits give high values. In outline:
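Luminescent readout (One-Glo luciferase, 30 min room temperature) followed 24 hr compound treatment at 37 C of rPXR cells plated 2,000 per well and preincubated 5hr; qHTS format with compounds delivered in DMSO.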
% is scaled to controls: 0 for no effect and ±100 for the full control effect.

Nuclear receptor subfamily 1 group I member 2 (Rattus norvegicus), sequence (Q9R1A7 whole entry, looked up): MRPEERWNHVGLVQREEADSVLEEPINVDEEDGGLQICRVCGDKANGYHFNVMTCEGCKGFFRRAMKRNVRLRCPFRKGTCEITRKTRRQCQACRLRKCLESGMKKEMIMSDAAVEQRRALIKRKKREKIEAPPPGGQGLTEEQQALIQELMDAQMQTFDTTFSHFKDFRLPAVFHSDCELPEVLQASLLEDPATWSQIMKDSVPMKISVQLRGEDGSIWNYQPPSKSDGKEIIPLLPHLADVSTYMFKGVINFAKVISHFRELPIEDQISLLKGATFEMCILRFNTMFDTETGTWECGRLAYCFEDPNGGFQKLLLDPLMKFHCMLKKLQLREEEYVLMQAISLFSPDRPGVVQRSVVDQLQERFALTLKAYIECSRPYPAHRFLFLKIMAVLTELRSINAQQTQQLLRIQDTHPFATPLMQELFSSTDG
Peroxisome proliferator-activated receptor gamma (Homo sapiens), sequence (P37231 whole entry, looked up): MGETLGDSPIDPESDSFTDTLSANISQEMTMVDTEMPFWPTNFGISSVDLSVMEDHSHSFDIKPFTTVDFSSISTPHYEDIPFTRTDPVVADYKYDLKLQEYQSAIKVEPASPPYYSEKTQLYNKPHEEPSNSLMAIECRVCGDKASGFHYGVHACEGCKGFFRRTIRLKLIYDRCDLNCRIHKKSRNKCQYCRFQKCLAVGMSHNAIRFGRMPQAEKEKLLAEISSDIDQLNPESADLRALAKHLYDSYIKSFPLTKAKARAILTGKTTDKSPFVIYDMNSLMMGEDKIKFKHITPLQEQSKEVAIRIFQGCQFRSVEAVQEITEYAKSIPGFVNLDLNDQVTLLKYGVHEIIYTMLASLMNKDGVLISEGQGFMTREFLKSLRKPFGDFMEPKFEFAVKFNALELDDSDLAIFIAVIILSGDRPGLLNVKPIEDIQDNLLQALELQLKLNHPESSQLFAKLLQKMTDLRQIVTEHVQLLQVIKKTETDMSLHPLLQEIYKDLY
Aryl hydrocarbon receptor (Homo sapiens), sequence (P35869 whole entry, looked up): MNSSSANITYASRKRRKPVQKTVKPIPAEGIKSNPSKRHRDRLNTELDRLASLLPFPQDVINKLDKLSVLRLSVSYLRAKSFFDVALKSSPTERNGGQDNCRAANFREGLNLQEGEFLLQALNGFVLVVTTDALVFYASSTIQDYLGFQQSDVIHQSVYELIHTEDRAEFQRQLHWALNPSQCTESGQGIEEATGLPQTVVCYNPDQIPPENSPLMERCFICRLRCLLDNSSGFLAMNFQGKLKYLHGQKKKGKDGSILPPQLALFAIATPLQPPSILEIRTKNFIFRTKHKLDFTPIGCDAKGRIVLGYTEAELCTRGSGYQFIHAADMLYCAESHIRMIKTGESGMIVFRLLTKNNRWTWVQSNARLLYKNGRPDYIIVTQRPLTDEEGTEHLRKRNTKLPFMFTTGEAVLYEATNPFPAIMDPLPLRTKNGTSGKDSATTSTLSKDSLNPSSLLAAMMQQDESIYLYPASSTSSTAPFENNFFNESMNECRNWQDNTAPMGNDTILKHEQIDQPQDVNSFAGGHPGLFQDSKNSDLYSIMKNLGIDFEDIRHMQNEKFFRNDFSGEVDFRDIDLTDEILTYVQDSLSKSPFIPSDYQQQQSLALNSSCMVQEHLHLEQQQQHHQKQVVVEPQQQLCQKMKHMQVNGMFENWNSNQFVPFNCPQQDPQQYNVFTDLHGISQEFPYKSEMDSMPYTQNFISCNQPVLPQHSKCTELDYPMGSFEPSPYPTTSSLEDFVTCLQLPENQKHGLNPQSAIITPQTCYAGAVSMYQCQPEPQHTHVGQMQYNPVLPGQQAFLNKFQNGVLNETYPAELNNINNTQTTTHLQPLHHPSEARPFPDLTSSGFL

As to `Nc1ncnc(Nc2ccc(Cl)cc2)n1`, the Potency result in assay [1], in assay [3] and in assay [4] was “inactive” in each case. Moreover, the Potency in assay [2] is 11.9 µM (active).
Turning to `O=C(Nc1ccc(Br)cc1)c1cc(Br)c(Br)s1`, the Potency result in assay [1], in assay [3] and in assay [4] was “inactive” each time. Also, the Potency in assay [2] is 16.8 µM (active).
With `Clc1ccc(COC(Cn2ccnc2)c2ccc(Cl)cc2Cl)c(Cl)c1` (stereo not drawn), the Potency result in assay [1], in assay [5], in assay [3] and in assay [4] was “inactive” in each case.
As to `OC(CN1CCCCC1)c1cc(-c2ccccc2)on1` (stereo not drawn), the Potency result in assay [1], in assay [5], in assay [3] and in assay [4] was “inactive” in each case.
Regarding `COc1cc([C@@H]2c3cc4c(cc3C(O[C@@H]3O[C@@H]5CO[C@@H](C)O[C@H]5[C@H](O)[C@H]3O)C3COC(=O)[C@@H]32)OCO4)cc(OC)c1OP(=O)(O)O` (stereo partly drawn), the Potency result in assay [1], in assay [5] and in assay [3] was “inactive” in each case. In assay [4], the PLD induction was 0.0559% [at 1.53 µM].
Take `CC(=O)N[C@@H](CC(=O)N[C@@H](CCC(=O)O)C(=O)O)C(=O)O`: the Potency entry in assay [1], in assay [2], in assay [5], in assay [3] and in assay [4] was “inactive” throughout.
`O=C[C@H](O)[C@@H](O)[C@H](O[C@H]1O[C@H](CO)[C@@H](O[C@H]2O[C@H](CO)[C@@H](O)[C@H](O)[C@H]2O)[C@H](O)[C@H]1O)[C@H](O)CO`: the Potency result in assay [1], in assay [2], in assay [5], in assay [3] and in assay [4] was “inactive” throughout.
Take `CS(=O)(=O)Nc1cc2occ(NC=O)c(=O)c2cc1Oc1ccccc1`: the Potency entry in assay [1], in assay [2], in assay [3] and in assay [4] was “inactive” each time.
Consider `CCOC(=O)[C@H](CCc1ccccc1)N[C@@H](C)C(=O)N1CC2(C[C@H]1C(=O)O)SCCS2`, for which the Potency entry in assay [1], in assay [2], in assay [5], in assay [3] and in assay [4] was “inactive” each time.
For `CC(=O)OC[C@H]1O[C@@H](O[C@H]2[C@H](O)[C@@H](OC(=O)c3ccccc3C(=O)O)[C@H](O)O[C@@H]2COC(C)=O)[C@H](O)[C@@H](OC(=O)c2ccccc2C(=O)O)[C@@H]1O`, the Potency result in assay [1], in assay [2], in assay [5] and in assay [3] was “inactive” throughout. Besides, the PLD induction in assay [4] was 5.14% [at 0.306 µM].
Turning to `CCC(=O)O[C@H]1CC[C@H]2[C@@H]3CCc4cc(O)ccc4[C@H]3CC[C@]12C`, the Potency result in assay [1], in assay [5], in assay [3] and in assay [4] was “inactive” throughout.
As for `C=C[C@]1(C)C[C@@H](OC(=O)CO)[C@]2(C)[C@H](C)CC[C@]3(CCC(=O)[C@H]32)[C@@H](C)[C@@H]1O`, the Potency entry in assay [1], in assay [2], in assay [5], in assay [3] and in assay [4] was “inactive” in each case.
Turning to `N[C@@H](C(=O)N[C@@H]1C(=O)N2C(C(=O)O)=C(CSc3cn[nH]n3)CS[C@H]12)c1ccc(O)cc1`, the Potency entry in assay [1], in assay [2], in assay [5], in assay [3] and in assay [4] was “inactive” in each case.
Take `C[C@@H]1C[C@H]2C3C[C@H](F)C4=CC(=O)C=CC4(C)[C@@]3(F)[C@@H](O)CC2(C)[C@@]1(O)C(=O)COC(=O)C(C)(C)C` (stereo partly drawn): the Potency result in assay [1], in assay [5], in assay [3] and in assay [4] was “inactive” in each case.
For `CCCCCCCCCCCCCCCC(=O)OCCC1CCN(CCCN2c3ccccc3Sc3ccc(S(=O)(=O)N(C)C)cc32)CC1`, the Potency entry in assay [1], in assay [2], in assay [3] and in assay [4] was “inactive” each time.
As to `COc1cc(Br)c(C[N+]2(CCOCCC3CCC4CC3C4(C)C)CCOCC2)cc1OC` (stereo not drawn), the Potency entry in assay [1], in assay [2], in assay [5], in assay [3] and in assay [4] was “inactive” each time.
Take `CN=C(NC)NCc1ccccc1`: the Potency result in assay [1], in assay [2], in assay [5], in assay [3] and in assay [4] was “inactive” each time.
As for `CC(CC(c1ccccc1)c1ccccc1)NC(C)(C)C` (stereo not drawn), the Potency result in assay [1], in assay [2], in assay [5] and in assay [3] was “inactive” each time.
In the case of `C=C[C@]1(C)C[C@@H](OC(=O)CSC(C)(C)CNC(=O)[C@H](N)C(C)C)[C@]2(C)[C@H](C)CC[C@]3(CCC(=O)[C@H]32)[C@@H](C)[C@@H]1O`, the Potency in assay [1] is 2.98 µM (active); in assay [5], 3.76 µM (active); in assay [7], 8.91 µM (active). Moreover, the Potency entry in assay [2] and in assay [6] was “inactive” throughout.
As for `Cc1cc(/C=C/c2ccc3cc(N(C)C)ccc3[n+]2C)c(C)n1-c1ccccc1`, the Potency in assay [1] is 8.04 µM (active). The max activation in assay [8] is -14%. The Potency entry in assay [7] is “inactive”.
As for `CC(=O)c1ccc2c(c1)N(CCCN1CCN(CCO)CC1)c1ccccc1S2`, the max activation in assay [8] was -12.2%. For the same compound, the Potency result in assay [7] is “inactive”.
Consider `CCCC(=O)O[C@]1(C(=O)COC(=O)CC)[C@@H](C)C[C@H]2[C@@H]3CCC4=CC(=O)C=C[C@]4(C)[C@@]3(F)[C@@H](O)C[C@@]21C`, for which the Potency result in assay [1] was “inactive”.
Regarding `C=C1C(=C/C=C2\CCC[C@]3(C)[C@@H]([C@H](C)CCCC(C)(C)O)CC[C@@H]23)C[C@@H](O)C[C@@H]1O`, the Potency entry in assay [1], in assay [5] and in assay [6] was “inactive” throughout. Besides, the Potency in assay [2] was 10.6 µM (active). In addition, in assay [8], the max activation was 0.618%.
`CCC(=O)OCC(=O)[C@@]1(OC(=O)CC)[C@H](C)C[C@H]2[C@@H]3CCC4=CC(=O)C=C[C@]4(C)[C@@]3(F)[C@@H](O)C[C@@]21C`: the Potency entry in assay [1], in assay [2], in assay [5] and in assay [3] was “inactive” throughout.
On to `CC#CCC(C)[C@H](O)/C=C/[C@@H]1[C@H]2C/C(=C/CCCC(=O)O)C[C@H]2C[C@H]1O` (stereo partly drawn), for which the Potency entry in assay [1], in assay [2], in assay [5] and in assay [3] was “inactive” each time.
Consider `CN1CCN(C2=Nc3ccccc3Cc3ccccc32)CC1`, for which the Potency entry in assay [1], in assay [2], in assay [5] and in assay [3] was “inactive” each time.
With `COc1ccc(CNCC(O)COc2ccc3[nH]c(=O)ccc3c2)cc1OC` (stereo not drawn), the Potency result in assay [1], in assay [2], in assay [5] and in assay [3] was “inactive” each time.
As to `O=C(O[C@H]1CN2CCC1CC2)N1CCc2ccccc2[C@@H]1c1ccccc1`, the Potency result in assay [1], in assay [2] and in assay [5] was “inactive” each time.
`CCOc1ccc(N=C(C)Nc2ccc(OCC)cc2)cc1`: the Potency result in assay [1], in assay [2] and in assay [5] was “inactive” throughout.
Consider `O=C(O)c1c(Cl)c(Cl)c(Cl)c(Cl)c1-c1c2cc(I)c(=O)c(I)c-2oc2c(I)c(O)c(I)cc12`, for which the Potency in assay [1] is 23.7 µM (active); in assay [2], 6.68 µM (active); in assay [5], 23.7 µM (active). For the same compound, the Potency entry in assay [3] and in assay [7] was “inactive” in each case. The max activation in assay [8] is -7.42%.
For `N#Cc1ccc2c(c1)N(CCCN1CCC(O)CC1)c1ccccc1S2`, the Potency entry in assay [1], in assay [2] and in assay [3] was “inactive” throughout. Also, the max activation in assay [8] is -1.43%.

The values are drawn from PubChem BioAssay (Tox21).
